High-throughput results deposited in PubChem BioAssay by National Center for Advancing Translational Sciences (NCATS).
DRD3 antagonist: D3 dopamine receptor (human) antagonism; max response, negative = inhibition, %; D3R cells, DiscoveRx beta-arrestin luminescence, antagonist mode; stronger effect = lower value; 2.5% of 360,000 active; AID 652054; in the data active means max response below about -50%; inconclusive means no clear call, values can overlap the other calls; further: on the % scale 0 is the no-effect control and ±100 the full control effect
Target sequence (P35462 whole entry, looked up): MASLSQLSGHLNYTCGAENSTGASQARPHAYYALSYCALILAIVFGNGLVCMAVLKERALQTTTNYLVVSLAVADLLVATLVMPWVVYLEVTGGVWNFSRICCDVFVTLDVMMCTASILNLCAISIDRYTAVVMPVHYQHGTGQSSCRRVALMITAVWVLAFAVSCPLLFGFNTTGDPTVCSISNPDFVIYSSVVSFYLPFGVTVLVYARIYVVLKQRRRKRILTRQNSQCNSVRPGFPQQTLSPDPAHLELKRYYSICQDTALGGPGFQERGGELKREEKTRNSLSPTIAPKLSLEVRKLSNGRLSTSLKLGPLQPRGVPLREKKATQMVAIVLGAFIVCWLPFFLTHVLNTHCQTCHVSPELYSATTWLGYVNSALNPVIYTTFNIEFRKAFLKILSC
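Cells expressing the human receptor were seeded at 1500 cells/well, incubated overnight at 37 degrees C in 5% CO2, then exposed to library compounds with dopamine controls for 90 minutes at 37 degrees C before luminescent detection.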
D1 potentiator: potentiators of human D1 dopamine receptor; 0.036% of 360,000 active; HEK293 TREx D1 cells, calcium flux, dopamine EC20 potentiation; potentiation, % at 10 µM; P21728; in the data active means potentiation above about 30%; further: 0% is about no effect
D3 ag: D3 dopamine receptor (human) agonism; P35462; D3R DiscoveRx beta-arrestin cells, luminescence, 90 min; max activation, %; 0.58% of 410,000 active; in the data active means max activation above about 30%; further: 0% is about no effect
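Agonist-mode cell screen: cells plated at 1500/well and incubated overnight at 37 °C, then exposed to library compounds for 90 min at 37 °C. Detection reagent was added for 30–60 min at room temperature, and luminescence was read.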
D1 ag: human D1 receptor agonism. P21728. HEK293 T-REx D1 cells, calcium flux, agonist mode. activation, % at 2 µM. 1% of 360,000 active. AID 504660; in the data active means activation above about 30%; further: 0% is about no effect
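Tetracycline-induced HEK293 TREx D1 cells, force-coupled to calcium signalling, were dye-loaded with a no-wash calcium kit. Compound was pin-added after a 10 s baseline. Fluorescence was read kinetically at 1 cycle/s for 180 s, with calcium rises flagged as agonism.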
D1 antagonist: human D1 dopamine receptor antagonism. HEK293 TREx D1 cells, calcium flux, dopamine EC80; stronger effect = lower value. activity change, negative = inhibition, % at 10 µM. 3.2% of 360,000 active. AID 504652; in the data active means activity change below about -30%; further: on the % scale 0 is the no-effect control and ±100 the full control effect
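Allosteric or orthosteric antagonism assessed as attenuation of the calcium response to EC80 dopamine, added 180 s after compound, in induced HEK293 Trex D1 cells loaded with no-wash calcium dye.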
Starred values were filed as active, the others as inactive. Hits are enriched below; roughly 6% of the tested compounds scored in any of these assays.

`CCOc1ccccc1N(C)C(=O)Cn1cnc2sc(C)c(S(=O)(=O)N3CCC(C)CC3)c2c1=O` gave D1 potentiator 4, D3 ag -5, D1 ag 5 and D1 antagonist -4.
COc1cccc(CNC(=O)c2sc3nc4n(c(=O)c3c2C)CCC4)c1 was read as D1 potentiator 3, D3 ag -1, D1 ag 0 and D1 antagonist 5.
Cc1ccc(-c2cc(-c3ccccc3)[nH]c(=S)c2C#N)cc1 was read as DRD3 antagonist -13, D1 potentiator 8, D3 ag -4, D1 ag 2 and D1 antagonist -12.
Screening Cc1[nH]cnc1CSCc1ccc(Cl)cc1 returned DRD3 antagonist -18, D1 potentiator -9, D3 ag -2, D1 ag 36* and D1 antagonist -4.
`CC(=O)Nc1ccc(OC(C)=O)cc1` gave D3 ag -8.
Cc1cc(C)cc(NC(=S)N(CCCN2CCN(C)CC2)Cc2cccs2)c1 was read as DRD3 antagonist 5, D1 potentiator -6, D3 ag -9, D1 ag 11 and D1 antagonist -2.
Screening O=c1c2c3c(sc2nc2n1CCC2)CCCCC3 returned DRD3 antagonist 0, D1 potentiator 3, D3 ag 5, D1 ag 2 and D1 antagonist 9.
Screening COc1ccc(S(=O)(=O)n2c(C)nc3ccccc32)cc1C returned DRD3 antagonist 3, D1 potentiator -2, D3 ag 2, D1 ag 7 and D1 antagonist -75*.
Screening CCCN(C(=O)CCc1nc(-c2ccc(OC)cc2)no1)c1ccccc1F returned D1 potentiator -2, D3 ag 3, D1 ag 6 and D1 antagonist -7.
`COc1ccc(OC)c(NC(=O)C(=O)NNC(=O)C23CC4CC(CC(C4)C2)C3)c1` gave DRD3 antagonist 9, D1 potentiator 11, D3 ag 4, D1 ag 40* and D1 antagonist 0.
`CC(C)(C)C(=O)Cn1c(=O)n(-c2ccc(Cl)c(Cl)c2)c(=O)c2c3c(sc21)CCCC3` gave D1 potentiator 0, D3 ag -6, D1 ag 0 and D1 antagonist -11.
O=C(O)c1cccc(N/N=C/c2cccnc2)c1 was read as DRD3 antagonist 0, D1 potentiator -4, D3 ag 15, D1 ag 0 and D1 antagonist -31*.
For COC(=O)c1ccc(N2CCN(CCNC(=O)Nc3ccc(OC)cc3)CC2)cc1 the results were DRD3 antagonist -25, D1 potentiator -4, D3 ag -1, D1 ag 1 and D1 antagonist -4.
`COc1cc(NC(=O)c2cc3c(=O)n(Cc4cccs4)ccc3nc2C)cc(OC)c1OC` gave D1 potentiator -4, D3 ag -18, D1 ag 0 and D1 antagonist 0.
`CC(O)(c1cccc(F)c1)c1nc(-c2cccc(C(F)(F)F)c2)cs1` (configuration not stated) gave DRD3 antagonist -53* and D3 ag -16.
For CC(C)N(Cc1nccn1C)C(=O)c1cc(COc2ccc3ncccc3c2)on1 the results were DRD3 antagonist -4, D1 potentiator 1, D3 ag 3, D1 ag 8 and D1 antagonist -7.
`Cc1ccc(Cl)cc1NC(=S)N(CCCN1CCOCC1)Cc1ccccn1` gave DRD3 antagonist 13, D1 potentiator 0, D3 ag -10, D1 ag 0 and D1 antagonist -74*.
`CC(=O)c1cccc(NC(=O)[C@H](Cc2ccccc2)N2Cc3ccccc3C2=O)c1` gave D1 potentiator 2, D3 ag 10, D1 ag 2 and D1 antagonist 1.
Screening CCC(CC)NC(=O)Nc1ccc(F)c(Cl)c1 returned DRD3 antagonist -20, D1 potentiator -6, D3 ag -2, D1 ag 30 and D1 antagonist -46*.
For COC(=O)c1cc(-c2cc(OC)ccc2OC)nc2c1c(=O)n(C)c(=O)n2Cc1ccccc1 the results were DRD3 antagonist -79*, D1 potentiator 4, D3 ag -29, D1 ag 2 and D1 antagonist -2.
`CCOc1ccc(CNC2CCCc3ccccc32)cc1` (configuration not stated) gave DRD3 antagonist -51*, D1 potentiator -3, D3 ag -22, D1 ag 5 and D1 antagonist 6.
`CCOc1nc(NC(=O)NS(=O)(=O)Oc2ccccc2)nc(-c2ccccc2)n1` gave D1 potentiator -3, D3 ag 2, D1 ag 0 and D1 antagonist 5.
COc1cc(/C=N\n2nnnc2N)ccc1OCc1ccc(F)cc1 was read as DRD3 antagonist -54*, D1 potentiator -8, D3 ag -9, D1 ag 6 and D1 antagonist -6.
CCc1ccc(OC2(C)CCN(Cc3ccc4c(c3)OCCO4)C2)cc1 (configuration not stated) was read as DRD3 antagonist 11 and D3 ag -18.
For COc1cccc(CSc2nc3n(n2)C(c2cccnc2)C(C(=O)Nc2ccccc2C)=C(C)N3)c1 (configuration not stated) the results were D1 potentiator -2, D3 ag -5, D1 ag -1 and D1 antagonist -7.
For Cc1ccc(OCCNC(=O)c2ccccc2OCc2c(C)noc2C)cc1 the results were DRD3 antagonist 5, D1 potentiator 4, D3 ag 0, D1 ag 1 and D1 antagonist -9.
`COc1ccc(-c2nc(CN(Cc3cnn(C)c3)C(C)C)c(C)o2)c(OC)c1` gave DRD3 antagonist 2, D1 potentiator -2, D3 ag -7, D1 ag 0 and D1 antagonist -31*.
For Cc1ccc(Cl)cc1N1CCN(CCCNC(=O)C2COc3ccccc3C2)CC1 (configuration not stated) the results were D1 potentiator -2, D3 ag -28, D1 ag 41* and D1 antagonist -37*.
CCN(CC)CCNC(=O)c1ccc(NC(=O)c2cccc(S(=O)(=O)N3CCc4ccccc43)c2)cc1 was read as DRD3 antagonist -23, D1 potentiator -4, D3 ag -22, D1 ag 4 and D1 antagonist -5.
Cc1cccc2c1-c1sc(C(=O)NCCCN3CCC(C)CC3)cc1CO2 was read as DRD3 antagonist -95*, D1 potentiator -22, D3 ag -15, D1 ag 19 and D1 antagonist -13.
COc1cc(/C=C(\C#N)c2[nH]nc(N)c2C#N)cc(OC)c1O was read as DRD3 antagonist -25, D1 potentiator 3, D3 ag -2, D1 ag 36* and D1 antagonist 5.
